Where “and” joins values, the source holds several entries; their conditions need not be identical. Identical values can stand only once. Unmarked numbers belong to inactive results. Records with an inconclusive call do not appear. A call without a number means that no potency is given here. Calls of active or inactive are those of the source. Unless noted, calls come from the whole dose curve; as a rule, active = well fitted curve in the direction sought with a large enough effect; inconclusive = small, poorly fitted or top-dose-only effect, or another doubt; inactive = no such curve, though single readings can be large; an effect the other way counts as inactive or inconclusive.

Test [1] concerns the target Ubiquitin carboxyl-terminal hydrolase 1 (Homo sapiens) (UniProt O94782). The test can be described thus: Inhibitors of USP1/UAF1: Pilot qHTS (AID 504865). Note: nearly all actives have a fitted effect of over 35% in size. Note: potency is the fitted concentration of half-maximal effect. The method, boiled down:
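1nM USP1/UAF1 + cpd, 15 min RT; start w/ Ub-Rho 150nM final; kinetic FL 480/540 nm, 6 reads q60 s. Buffer 50mM HEPES pH 7.8, 0.5mM EDTA, 1mM TCEP, 0.01% Tween-20, 0.1 mg/ml BSA.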
A general note: Quantitative high-throughput screening tests each substance at several concentrations.

Test [2] in a line: qHTS for Inhibitors of ATXN expression: Validation of Cytotoxic Assay (AID 588349). Note: potency is the fitted concentration of half-maximal effect. In a few lines:
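HEK293 cells treated with titrated compound for 72 hr at 37 degrees C; viability read as intracellular ATP by CellTiter Glo luminescence.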

Test [3] has as its target DNA dC->dU-editing enzyme APOBEC-3G (Homo sapiens) (UniProt Q9HC16). The test can be described thus: qHTS for inhibitors of Vif-A3G interactions: Validation (AID 588379). In a few lines:
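HeLa cells stably expressing Vif and A3G-eYFP, 700 cells/well, incubated overnight at 37 deg C, then exposed to compound overnight at 37 deg C. Inhibition of Vif-mediated degradation read as increased yellow fluorescence (Ex 488/Em 500-530) by laser-scanning cytometry.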

For test [4], the target named is Androgen receptor (Homo sapiens) (UniProt P10275). Briefly: qHTS assay for small molecule antagonists of androgen receptor signaling (AID 588516; active = well fitted curve in the direction sought with a large enough effect in the signal ratio, with a control signal flat, not every such curve was filed as active; the % refers to the signal ratio). The method, boiled down:
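HEK293 AR-UAS-bla cells, 10% dialyzed FBS medium; cpd titration + R1881 10 nM final, 16 h 37 C; CCF4 2 h RT; FRET ratio; IC50/efficacy via Hill fit.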

The target of test [5] is Bile acid receptor (Homo sapiens) (UniProt Q96RI1). Briefly: qHTS assay for small molecule antagonists of farnesoid X receptor signaling (AID 588526; calls by dose curve). In a few lines: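 Concentration-response titrations were fitted to the Hill equation for half-maximal inhibition and maximal response, with data normalised to 50 uM chenodeoxycholic acid and DMSO control wells. Cells: FXR-UAS-bla HEK293T, dialyzed FBS.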
Bile acid receptor (Homo sapiens), sequence (Q96RI1 whole entry, looked up): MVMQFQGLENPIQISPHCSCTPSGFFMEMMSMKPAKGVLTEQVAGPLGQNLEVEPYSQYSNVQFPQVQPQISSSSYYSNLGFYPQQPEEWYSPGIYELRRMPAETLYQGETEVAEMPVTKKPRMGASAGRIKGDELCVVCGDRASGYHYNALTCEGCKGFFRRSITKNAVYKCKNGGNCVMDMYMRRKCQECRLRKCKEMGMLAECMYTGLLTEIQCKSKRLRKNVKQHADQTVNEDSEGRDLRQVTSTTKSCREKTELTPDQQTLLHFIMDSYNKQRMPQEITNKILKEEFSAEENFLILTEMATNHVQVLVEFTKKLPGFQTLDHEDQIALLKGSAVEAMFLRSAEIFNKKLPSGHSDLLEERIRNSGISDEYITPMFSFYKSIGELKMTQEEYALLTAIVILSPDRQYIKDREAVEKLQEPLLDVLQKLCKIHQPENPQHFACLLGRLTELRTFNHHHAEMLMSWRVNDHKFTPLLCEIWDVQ

Test [6] has as its target Glucocorticoid receptor (Homo sapiens) (UniProt P04150). The test can be described thus: qHTS assay for small molecule agonists of glucocorticoid receptor signaling (AID 588532; active = well fitted curve in the direction sought with a large enough effect in the signal ratio, with a control signal flat; the % refers to the signal ratio). Particulars: HeLa MMTV-bla, beta-lactamase ratio, agonist, 18 h; stronger effect = higher value; percent of dexamethasone control, DMSO zero. The method, boiled down:
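Titration series, up to 92 uM, applied to GRE-bla HeLa cells for 18 h at 37 C. Detection by CCF4 FRET substrate after 2 h at RT.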

Test [7] shares this target. The test can be described thus: qHTS assay for small molecule antagonists of glucocorticoid receptor signaling (AID 588533; active = well fitted inhibition curve with a large enough effect in the signal ratio, with a control signal flat, not every such curve was filed as active; the % refers to the signal ratio;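 note: cells stimulated with 2 nM dexamethasone as agonist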; note: potency is the fitted concentration of half-maximal effect). The method, boiled down:
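Antagonist-mode qHTS: compound titrations added to GRE-bla HeLa cells, then dexamethasone 2 nM final; 18 h, 37 C. CCF4 FRET fluorescence normalized to dexamethasone and DMSO; IC50 from Hill fit.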

Test [8] has as its target Estrogen receptor (Homo sapiens) (UniProt P03372). Briefly: qHTS assay for small molecule antagonists of estrogen receptor alpha signaling (AID 588513; active = well fitted curve in the direction sought with a large enough effect in the signal ratio, with a control signal flat, not every such curve was filed as active; the % refers to the signal ratio). The method, boiled down:
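Beta-lactamase reporter, antagonist mode, HEK 293 GripTite cells; 0.5nM E2 stimulus, 18 h, 37 C; CCF4 dye 2 h RT; fluorescence. IC50 and efficacy from Hill fits, normalized to E2 and DMSO.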

For test [9] the target is unchanged. Briefly: qHTS assay for small molecule agonists of estrogen receptor alpha signaling (AID 588514; calls by dose curve; note: nearly all actives have a fitted effect of over 70% in size). In a few lines:
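ER-alpha-UAS-bla GripTite HEK293 cells, 5000/well in 2% charcoal/dextran-stripped FBS medium, treated with compound titrations 18 h at 37 C. CCF4 beta-lactamase read by fluorescence after 2 h RT; normalised to 20 nM 17-beta-estradiol (100%) and DMSO (0%), Hill fit for EC50 and efficacy.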

Test [10] has as its target Androgen receptor (Homo sapiens) (UniProt P10275). The test can be described thus: qHTS assay for small molecule agonists of androgen receptor signaling (AID 588515; active = well fitted curve in the direction sought with a large enough effect in the signal ratio, with a control signal flat; the % refers to the signal ratio). Particulars: AR-UAS-bla HEK293, beta-lactamase ratio, agonist 16 h; stronger effect = higher value. In a few lines:
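EC50 and efficacy came from Hill fits of titrations (up to 92 uM) normalized to 30 nM R1881 as 100% and DMSO as 0%. Compound exposure was 16 h at 37 C on AR-UAS-bla HEK293 cells, with a 405/460/530 nm CCF4 fluorescence read.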

DNA dC->dU-editing enzyme APOBEC-3G (Homo sapiens), sequence (Q9HC16 whole entry, looked up): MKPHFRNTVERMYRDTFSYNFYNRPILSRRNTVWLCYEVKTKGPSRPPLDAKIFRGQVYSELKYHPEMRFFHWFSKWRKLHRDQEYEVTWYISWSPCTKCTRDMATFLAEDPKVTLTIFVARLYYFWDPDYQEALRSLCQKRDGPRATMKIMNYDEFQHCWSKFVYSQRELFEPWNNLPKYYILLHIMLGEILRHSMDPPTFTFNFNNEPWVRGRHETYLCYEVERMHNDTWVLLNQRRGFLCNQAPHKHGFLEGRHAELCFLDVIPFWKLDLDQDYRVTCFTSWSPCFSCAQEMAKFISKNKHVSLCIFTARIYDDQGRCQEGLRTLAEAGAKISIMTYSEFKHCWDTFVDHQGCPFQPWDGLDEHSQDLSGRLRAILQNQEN
Ubiquitin carboxyl-terminal hydrolase 1 (Homo sapiens), sequence (O94782 whole entry, looked up): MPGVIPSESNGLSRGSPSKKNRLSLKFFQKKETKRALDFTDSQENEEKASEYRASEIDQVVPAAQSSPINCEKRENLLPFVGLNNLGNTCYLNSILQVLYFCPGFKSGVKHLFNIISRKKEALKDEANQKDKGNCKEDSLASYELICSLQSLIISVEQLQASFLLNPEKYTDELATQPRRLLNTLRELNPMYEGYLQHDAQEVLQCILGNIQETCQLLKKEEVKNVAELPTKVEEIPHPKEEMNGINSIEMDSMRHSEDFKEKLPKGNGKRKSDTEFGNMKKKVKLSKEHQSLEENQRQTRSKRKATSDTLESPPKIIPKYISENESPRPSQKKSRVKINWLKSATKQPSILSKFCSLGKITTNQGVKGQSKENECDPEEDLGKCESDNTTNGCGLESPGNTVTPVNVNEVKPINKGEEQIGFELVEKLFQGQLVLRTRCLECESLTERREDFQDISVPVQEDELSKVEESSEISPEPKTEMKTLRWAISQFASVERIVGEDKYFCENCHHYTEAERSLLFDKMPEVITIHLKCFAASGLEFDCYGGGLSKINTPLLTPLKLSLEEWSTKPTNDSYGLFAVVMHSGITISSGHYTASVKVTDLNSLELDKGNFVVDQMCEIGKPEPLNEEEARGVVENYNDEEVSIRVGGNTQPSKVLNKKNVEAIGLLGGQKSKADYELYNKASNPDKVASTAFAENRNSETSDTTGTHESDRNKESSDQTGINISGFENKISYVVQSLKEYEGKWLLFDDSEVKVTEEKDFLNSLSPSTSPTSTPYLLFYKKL
Glucocorticoid receptor (Homo sapiens), sequence (P04150 whole entry, looked up): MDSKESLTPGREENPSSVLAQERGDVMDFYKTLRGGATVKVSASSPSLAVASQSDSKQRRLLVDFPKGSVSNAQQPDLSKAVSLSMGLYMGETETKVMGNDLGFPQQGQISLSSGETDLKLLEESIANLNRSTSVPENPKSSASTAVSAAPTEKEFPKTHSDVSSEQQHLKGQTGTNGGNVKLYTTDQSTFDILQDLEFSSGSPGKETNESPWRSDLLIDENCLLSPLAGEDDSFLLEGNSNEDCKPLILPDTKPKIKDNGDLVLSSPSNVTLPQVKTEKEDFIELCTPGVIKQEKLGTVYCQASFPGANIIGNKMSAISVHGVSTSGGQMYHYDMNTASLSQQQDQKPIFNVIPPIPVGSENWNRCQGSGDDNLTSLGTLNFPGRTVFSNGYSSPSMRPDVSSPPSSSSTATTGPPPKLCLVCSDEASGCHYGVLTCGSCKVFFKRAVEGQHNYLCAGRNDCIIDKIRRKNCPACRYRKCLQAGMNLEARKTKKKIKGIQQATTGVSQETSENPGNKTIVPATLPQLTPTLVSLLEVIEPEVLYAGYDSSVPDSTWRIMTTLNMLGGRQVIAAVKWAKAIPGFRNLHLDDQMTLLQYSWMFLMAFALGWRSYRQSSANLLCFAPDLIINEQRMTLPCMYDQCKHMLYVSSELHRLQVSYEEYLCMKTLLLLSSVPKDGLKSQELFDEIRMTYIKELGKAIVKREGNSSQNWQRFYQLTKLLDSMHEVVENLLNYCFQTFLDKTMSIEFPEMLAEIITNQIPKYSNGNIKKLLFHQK
Androgen receptor (Homo sapiens), sequence (P10275 whole entry, looked up): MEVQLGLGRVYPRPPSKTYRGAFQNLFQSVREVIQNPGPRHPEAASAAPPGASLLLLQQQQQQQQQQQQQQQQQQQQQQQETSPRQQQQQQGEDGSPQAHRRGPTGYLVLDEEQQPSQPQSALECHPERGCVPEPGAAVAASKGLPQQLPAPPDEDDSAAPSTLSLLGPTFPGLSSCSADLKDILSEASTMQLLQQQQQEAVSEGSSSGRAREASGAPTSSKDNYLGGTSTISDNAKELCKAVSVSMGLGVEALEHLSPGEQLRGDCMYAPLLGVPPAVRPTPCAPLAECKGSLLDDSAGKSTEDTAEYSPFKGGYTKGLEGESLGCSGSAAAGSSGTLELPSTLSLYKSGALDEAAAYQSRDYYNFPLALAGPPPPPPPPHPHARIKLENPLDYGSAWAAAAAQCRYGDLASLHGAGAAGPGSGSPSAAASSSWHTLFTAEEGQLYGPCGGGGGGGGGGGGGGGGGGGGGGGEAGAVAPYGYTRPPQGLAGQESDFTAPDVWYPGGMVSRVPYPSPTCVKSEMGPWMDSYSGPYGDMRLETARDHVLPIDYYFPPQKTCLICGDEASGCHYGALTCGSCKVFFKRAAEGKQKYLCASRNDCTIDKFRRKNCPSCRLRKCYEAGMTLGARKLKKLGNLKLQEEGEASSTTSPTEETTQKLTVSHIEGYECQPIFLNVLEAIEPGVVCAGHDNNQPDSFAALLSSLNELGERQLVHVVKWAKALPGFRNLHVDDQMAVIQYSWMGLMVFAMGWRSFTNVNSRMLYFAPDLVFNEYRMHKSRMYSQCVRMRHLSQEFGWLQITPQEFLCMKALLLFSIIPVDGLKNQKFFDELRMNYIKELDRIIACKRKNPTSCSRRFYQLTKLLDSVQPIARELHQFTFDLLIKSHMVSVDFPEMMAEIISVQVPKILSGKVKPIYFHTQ
Estrogen receptor (Homo sapiens), sequence (P03372 whole entry, looked up): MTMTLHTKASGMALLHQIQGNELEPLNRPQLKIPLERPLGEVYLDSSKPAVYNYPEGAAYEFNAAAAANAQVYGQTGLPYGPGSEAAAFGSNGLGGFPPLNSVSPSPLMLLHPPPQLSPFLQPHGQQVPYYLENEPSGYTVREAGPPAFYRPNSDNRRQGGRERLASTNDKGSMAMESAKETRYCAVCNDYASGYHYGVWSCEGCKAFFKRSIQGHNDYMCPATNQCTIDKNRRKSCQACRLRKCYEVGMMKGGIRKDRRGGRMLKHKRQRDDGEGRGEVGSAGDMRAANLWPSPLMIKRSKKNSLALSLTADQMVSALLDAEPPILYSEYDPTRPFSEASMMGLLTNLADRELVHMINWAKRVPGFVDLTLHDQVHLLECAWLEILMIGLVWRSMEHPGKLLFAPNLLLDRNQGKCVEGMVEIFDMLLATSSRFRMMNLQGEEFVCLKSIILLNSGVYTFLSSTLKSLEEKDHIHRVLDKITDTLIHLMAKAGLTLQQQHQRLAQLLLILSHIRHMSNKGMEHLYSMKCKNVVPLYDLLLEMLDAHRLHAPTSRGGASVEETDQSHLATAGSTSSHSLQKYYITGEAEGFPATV

For `CCOC(=O)O[C@]1(C(=O)OCCl)CC[C@@H]2[C@H]3CCC4=CC(=O)C=C[C@]4(C)[C@@H]3[C@@H](O)C[C@@]21C`, the Potency entry in test [1] was “inactive”.

Turning to `COc1ccccc1N1CCN(CCCNc2cc(=O)n(C)c(=O)n2C)CC1`, the Potency result in [1] and in [2] was “inactive” each time. In addition, the compound was classed as inactive in test [3].

Turning to `CC1(C)O[C@H]2C[C@@H]3[C@H]4CCC5=CC(=O)C=C[C@]5(C)[C@@]4(F)[C@@H](O)C[C@]3(C)[C@]2(C(=O)CO)O1`, the Potency entry in [1] is “inactive”.

Turning to `Cc1cccc(C)c1OCC(C)N` (stereo not given), the Potency result in [1] and in [2] was “inactive” throughout.

Regarding `O=C(NCCN1CCOCC1)c1ccc(Cl)cc1`, the Potency result in test [1] and in test [2] was “inactive” throughout.

For the compound `C[N+](C)(C)CCCCCC[N+](C)(C)C`, the Potency entry in test [1] and in test [2] was “inactive” in each case.

Regarding `CCN(CC)C(=O)c1ccc(O)c(OC)c1`, the Potency result in test [1] and in test [2] was “inactive” each time.

As for `CC(=O)O[C@]1(C(C)=O)CC[C@H]2[C@@H]3C=C(Cl)C4=CC(=O)[C@@H]5C[C@@H]5[C@]4(C)[C@H]3CC[C@@]21C`, the Potency entry in test [1] and in [2] was “inactive” throughout.

Turning to `O=C(O)c1c(Cl)c(Cl)c(Cl)c(Cl)c1-c1c2cc(I)c(=O)c(I)c-2oc2c(I)c(O)c(I)cc12`, the Potency in test [1] was 20 µM (active).

On to `COc1ccc(C2Sc3ccccc3N(CCN(C)C)C(=O)C2OC(C)=O)cc1` (stereo not given), for which the Potency entry in test [1] is “inactive”.

`O=C1NCC2(CCN(CCc3ccccc3)CC2)O1`: the Potency entry in test [1] and in test [2] was “inactive” in each case.

Regarding `NC(N)=Nc1nc(CSCC/C(N)=N/S(N)(=O)=O)cs1`, the Potency entry in test [1] and in test [2] was “inactive” throughout.

In the case of `Nc1ncnc2c1ncn2[C@@H]1O[C@@H](CO)[C@H](O)[C@H]1O`, in [1], the Potency result was “inactive”.

Take `O=C(O)CCc1nc(-c2ccccc2)c(-c2ccccc2)o1`: the Potency result in [1] and in test [2] was “inactive” throughout.

`CCCCCN(C)CCC(O)(P(=O)(O)O)P(=O)(O)O`: the Potency entry in [1] and in test [2] was “inactive” throughout.

With `O=c1c(-c2ccc(O)cc2)coc2cc(O)ccc12`, the Potency result in test [1], in test [2] and in [7] was “inactive” throughout. Further, the outcome in [3], in test [4] and in test [5] was inactive. The activation in [6] was -8.98% and -6.42%.

On to `Cc1cnc(C(=O)O)c[n+]1[O-]`, for which, in test [1], the Potency entry is “inactive”.

`CC1(C)CCC2=C(O1)c1ccccc1C(=O)C2=O`: the Potency was 5.01 µM (active) in test [1] and 22.4 µM (active) in test [2].

As for `C[C@@H](O)[C@H]1C(=O)N2C(C(=O)O)=C(S[C@@H]3CN[C@H](C(=O)N(C)C)C3)[C@H](C)[C@H]12`, the Potency result in test [1] was “inactive”.

Consider `CCN1CCC[C@H]1CNC(=O)c1cc(S(N)(=O)=O)ccc1OC`, for which the Potency entry in test [1] and in test [2] was “inactive” in each case. For the same compound, in test [3], the outcome was inactive.

`O=c1cc(-c2ccc(O)cc2)oc2cc(O)cc(O)c12`: the Potency result in test [1] and in [2] was “inactive” in each case. Also, the call in [3] was inactive. Also, the Potency in [7] was 31.6 µM (active).

`COc1cc2ncnc(Nc3ccc(F)c(Cl)c3)c2cc1OCCCN1CCOCC1`: the Potency entry in test [1] is “inactive”.

`CC(C)NCC(O)COc1cccc2[nH]ccc12` (stereo not given): the Potency entry in test [1] and in test [2] was “inactive” throughout.

Take `NCCS`: the Potency result in test [1] and in test [2] was “inactive” each time.

In the case of `COc1cccc(-c2cc(=O)c3ccccc3o2)c1N`, the Potency entry in test [1] and in [2] was “inactive” each time. Besides, the compound was called inactive in test [3].

In the case of `CC(=O)CCCCn1c(=O)c2c(ncn2C)n(C)c1=O`, the Potency entry in test [1] and in [2] was “inactive” in each case.

Regarding `COC(=O)[C@@H]1[C@H]2C[C@H]3c4[nH]c5ccccc5c4CCN3C[C@@H]2CC[C@@H]1O`, the Potency entry in [1] and in [2] was “inactive” each time.

For the compound `CCN(CC)CCOC(=O)c1ccc(N)cc1`, the Potency entry in test [1] and in test [2] was “inactive” throughout.

Regarding `O=C(O)c1cc(O)c2c(c1)C(=O)c1cccc(O)c1C2=O`, in test [3], the outcome was inactive. For the same compound, the Potency entry in test [8] is “inactive”. In addition, the activation in test [6] is 1.5%.

For the compound `CCCCCCCCCCCC1=C(O)C(=O)C=C(O)C1=O`, the compound was classed as inactive in [3].

`O=c1cc(-c2ccccc2)oc2cc(O)cc(O)c12`: the Potency entry in [1] is “inactive”. Besides, in [3], the compound was called inactive. In addition, the activation in [6] is -10.9%.

With `COc1ccc(-c2coc3cc(O)ccc3c2=O)cc1`, the result in [3] was inactive.

In the case of `CC(C)OC(=O)C(C)(C)Oc1ccc(C(=O)c2ccc(Cl)cc2)cc1`, the Potency result in [1] and in test [7] was “inactive” each time. Also, the outcome in test [9], in test [4] and in [5] was inactive. Besides, the activation was -4% in test [10] and 0.14% in [6].

As for `CC(=O)c1ccc(S(=O)(=O)NC(=O)NC2CCCCC2)cc1`, the Potency result in test [1], in test [2], in test [8] and in [7] was “inactive” throughout. Besides, the result in test [9], in test [4] and in test [5] was inactive. The activation in test [10] is -0.897% and 2.97%; in test [6] it was 9.83% and -7.15%.

Regarding `CCn1cc(C(=O)O)c(=O)c2ccc(C)nc21`, the Potency result in test [1], in test [2] and in test [8] was “inactive” throughout. Moreover, the result in test [5] was inactive.

In the case of `COCCCCC(=NOCCN)c1ccc(C(F)(F)F)cc1`, the Potency entry in [1] was “inactive”. In [3], the result was inactive.

On to `CC(C)[C@H](CO)Nc1nc(Nc2ccc(C(=O)O)c(Cl)c2)c2ncn(C(C)C)c2n1`, for which the Potency result in test [1] is “inactive”. The outcome in [3] was inactive.

With `O=C(O)c1cc(-c2ccccc2)nc2ccccc12`, the Potency entry in test [1] and in test [7] was “inactive” each time. For the same compound, in [10], the activation is -15.7%. The outcome in test [4] and in test [5] was inactive.

These data come from PubChem BioAssay (NCATS).
